In PubChem BioAssay (EPA / NIEHS):
Records with an inconclusive call do not appear. The source made the active and inactive calls. The calls were made as follows, unless noted: active = hit-call score of the fitted dose curve at least 0.9, where 1 is the maximum; inactive = score below 0.9.

Experiments:
[1] = CCTE_Mundy_HCI_hNP1_Casp3_7: CCTE's Caspase-Glo 3/7 Assay in human neuroprogenitor cells for Apoptosis, Mundy Lab (AID 2284240)
Method in brief: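 Apoptosis is scored by activated caspase-3/7 luminescence in WA09-derived neural progenitor cells, measured 26.5 h after chemical dosing. Values represent gain of signal relative to DMSO vehicle.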

[2] = CCTE_Mundy_HCI_hNP1_CellTiter: CCTE's Cell Titer-Glo 2 Assay in human neuroprogenitor cells for Viability, Mundy Lab (AID 2284241; active = hit-call score of the fitted dose curve at least 0.9, where 1 is the maximum;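 also: a hit is a drop in ATP luminescence versus DMSO meaning reduced viability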)
Method in brief: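 Human neural progenitor cells (hNP1, WA09-derived) were plated on poly-L-ornithine/laminin and grown 40 to 44 hours at 37 °C, 5% CO2 before chemical addition. Twenty-four hours later, ATP was measured by CellTiter-Glo luminescence; loss of signal versus DMSO indicates reduced viability.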

[3] = CCTE_Mundy_HCI_Cortical_Synap_Neur_Matur_NeuronCount: CCTE's Synaptogenesis and Neurite Maturation Assay in rat cortical cells for Neuron Count, Mundy Lab (AID 2284242; active = hit-call score of the fitted dose curve at least 0.9, where 1 is the maximum;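 also: hits reduce neuron count versus DMSO baseline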)
Method in brief: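 Neuron number was scored by automated high-content imaging of Hoechst- and MAP2-labelled rat primary cortical cells. Glial growth was arrested with AraC at DIV 5, compounds were applied from DIV 7, and cultures ended at DIV 12.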

[4] = IUF_NPC2c_oligodendrocyte_migration_120hr: Leibniz Research Institute for Environmental Medicine (IUF) 120-hour Neural Progenitor Cell Migration Assay for Oligodendrocyte Migration (NPC2c) (AID 2284297);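 also: O4-positive oligodendrocyte migration distance divided by radial glia migration distance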
Method in brief: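 hNPC spheres (GW 16-19 cortex), PDL/laminin, DMEM/F12 3:1 + 1% N2, 37C. Dosing day 0–5, half feed day 3, DMSO ≤0.1%. Fixed 120 h; O4 ICC + Hoechst, HCI. Readout: mean oligodendrocyte distance from sphere edge / radial glia distance.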

[5] = IUF_NPC2a_radial_glia_migration_72hr: Leibniz Research Institute for Environmental Medicine (IUF) 72-hour Neural Progenitor Cell Migration Assay for Radial Glia Migration (NPC2a) (AID 2284299)
Method in brief: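 Primary hNPC spheres, fetal brain GW 16-19, on PDL/laminin; DMEM/F12 3:1 + 1% N2. Compound dosed day 0, 7 conc. + SC, half-medium refresh day 3. 72 h brightfield, migration distance core-to-front (um), 4 directions averaged.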

[6] = IUF_NPC2b_neuronal_migration_120hr: Leibniz Research Institute for Environmental Medicine (IUF) 120-hour Neural Progenitor Cell Migration Assay for Neuron Migration (NPC2b) (AID 2284300)
Method in brief: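 hNPC spheres, PDL/laminin, DMEM:F12 3:1 + 1% N2, 37C/5% CO2; 7 concentrations + solvent control (DMSO ≤0.1%), 5 d exposure, half-feed day 3. Fix 120 h, TUBB3 ICC, HCI: mean neuron migration distance ÷ glia distance.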

[7] = IUF_NPC3_neuronal_differentiation_120hr: Leibniz Research Institute for Environmental Medicine (IUF) 120-hour Neuronal Differentiation Assay (NPC3) (AID 2284301)
Method in brief: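 Single 0.3 mm neurospheres from human fetal cortex were plated in differentiation medium containing test compound. Medium was half-replaced on day 3. After 120 h cells were fixed, immunostained and imaged, and neuronal fraction was scored against DMSO control.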

[8] = IUF_NPC5_oligodendrocyte_differentiation_120hr: Leibniz Research Institute for Environmental Medicine (IUF) 120-hour Oligodendrocyte Differentiation Assay (NPC5) (AID 2284304; active = hit-call score of the fitted dose curve at least 0.9, where 1 is the maximum;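 also: primary human fetal neural progenitor spheres plated to migrate and differentiate; share of O4-positive cells among Hoechst nuclei found by CNN image analysis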)
Method in brief: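 hNPC spheres, fetal cortex GW 16-19; PDL/laminin, DMEM:F12 3:1 + 1% N2, 37C/5% CO2; 7 concentrations + solvent control, 5 d exposure, half-change day 3. Readout: %O4+ of Hoechst+ nuclei in migration area, CNN classification; DMSO baseline.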

[9] = IUF_NPC4_neurite_area_120hr: Leibniz Research Institute for Environmental Medicine (IUF) 120-hour Neuronal Morphology Assay for Neurite Area (NPC4) (AID 2284305; active = hit-call score of the fitted dose curve at least 0.9, where 1 is the maximum)
Method in brief: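 Neurite area is read out as the mean pixel area, excluding nuclei, of skeletonized TUBB3-positive neurons imaged after 120 h. Primary human neural progenitor spheres differentiated on poly-D-lysine/laminin with compound present from day 0. Activity was referenced to DMSO controls.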

[10] = IUF_NPC2-5_cytotoxicity_72hr: Cytotoxicity Assessment at 72 hours in the Leibniz Research Institute for Environmental Medicine (IUF) Neural Progenitor Cell Migration and Differentiation Assay for Cytotoxicity (NPC2-5) (AID 2284306; active = hit-call score of the fitted dose curve at least 0.9, where 1 is the maximum;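 also: LDH release into supernatant measured by resorufin fluorescence marking membrane damage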)
Method in brief: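 Membrane integrity loss was scored from fluorescence (RFU) of resorufin generated by LDH in culture supernatant, 72 h after dosing. Differentiating human progenitor spheres received seven serial compound concentrations alongside a solvent control.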

[11] = IUF_NPC2-5_cytotoxicity_120hr: Cytotoxicity Assessment at 120 hours in the Leibniz Research Institute for Environmental Medicine (IUF) Neural Progenitor Cell Migration and Differentiation Assay (NPC2-5) (AID 2284307; active = hit-call score of the fitted dose curve at least 0.9, where 1 is the maximum;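 also: LDH released into supernatant as membrane damage marker via resorufin fluorescence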)
Method in brief: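 hNPC spheres on PDL/laminin, N2 medium, 37C; 7 concs + solvent control, DMSO ≤0.1%; 5-day exposure, half medium changed day 3. LDH in supernatant at 120 h, resazurin→resorufin fluorescence, gain-of-signal.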

[12] = IUF_NPC2-5_cell_number_120hr: Cell Number Assessment at 120 hours in the Leibniz Research Institute for Environmental Medicine (IUF) Neural Progenitor Cell Migration and Differentiation Assay (NPC2-5) (AID 2284308);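 also: count of Hoechst-stained nuclei in migration zone around plated human neural progenitor spheres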
Method in brief: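 Hoechst-stained nuclei within the migration area were counted by automated high content imaging after 120 h. Single hNPC spheres differentiated on poly-D-lysine/laminin in DMEM/F12 (3:1) with 1% N2, compound present throughout, DMSO ≤0.1%.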

[13] = IUF_NPC2-5_viability_120hr: Viability Assessment at 120 hours in the Leibniz Research Institute for Environmental Medicine (IUF) Neural Progenitor Cell Migration and Differentiation Assay (NPC2-5) (AID 2284312)
Method in brief: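 Alamar blue resorufin fluorescence read after 5 days of differentiation, with compound present from day 0 and replenished at day 3. Primary hNPC spheres on laminin-coated plates, 37C; seven concentrations plus solvent control, fitted against DMSO.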

[14] = IUF_NPC1_cytotoxicity_72hr: Cytotoxicity Assessment at 72 hours in the Leibniz Research Institute for Environmental Medicine (IUF) Neural Progenitor Cell Proliferation Assay (NPC1) (AID 2284332; active = hit-call score of the fitted dose curve at least 0.9, where 1 is the maximum;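 also: rising LDH signal means more cytotoxicity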)
Method in brief: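 Spheres of primary human neural progenitors are plated one per well on day 0 in growth-factor medium and dosed at once. After three days at 37C, supernatant LDH is measured fluorimetrically via resazurin reduction.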

[15] = CCTE_Mundy_HCI_iCellGluta_NOG_NeuronCount: CCTE's Neurite Outgrowth Assay in iCellGluta cells for Neuron Count, Mundy Lab (AID 2284340; active = hit-call score of the fitted dose curve at least 0.9, where 1 is the maximum;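 also: cells fixed about 48 h after compound addition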)
Method in brief: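 Neuron count read by automated high-content imaging of Hoechst 33342 and betaIII-tubulin/Alexa Fluor-488 labelling in human iPSC glutamatergic neurons. Activity fitted relative to DMSO.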

[16] = CCTE_Mundy_HCI_iCellGluta_NOG_NeuriteCount: CCTE's Neurite Outgrowth Assay in iCellGluta cells for Neurite Count, Mundy Lab (AID 2284342; active = hit-call score of the fitted dose curve at least 0.9, where 1 is the maximum;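 also: chemical exposure about 48 hours starting 2 hours after plating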)
IYD (gene 389434) = experiment: CCTE_GLTED_hIYD: CCTE's human Iodotyrosine Deiodinase (xIYD) Inhibition Assay, Great Lakes Toxicology and Ecology Division (GLTED) Lab (AID 2284317; active = hit-call score of the fitted dose curve at least 0.9, where 1 is the maximum;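 also: cell-free human IYD enzyme made in baculovirus insect cells; iodide freed from monoiodotyrosine measured by cerium arsenite color change at 420 nm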)
Method in brief: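 Absorbance change at 420 nm from the iodide-catalysed cerium-arsenic reaction reports free iodide released by human IYD from monoiodotyrosine. Enzyme, substrate and chemical are incubated 3 h; loss of signal is fitted relative to DMSO baseline.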

[17] = UKN5_HCS_SBAD2_cell_viability: Viability Assessment in the University of Konstanz (UKN) Leist Lab Neurite Outgrowth Assay in human iPSC-derived immature Dorsal Root Ganglia Neurons (UKN5) (AID 2284056)
Method in brief: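 iPSC-derived immature peripheral neurons (SBAD2) seeded on Matrigel with CHIR99021, SU5402 and DAPT, dosed 1 h later for 24 h. Viability from Hoechst H-33342 and calcein-AM live staining, high-content imaging; bidirectional fit versus DMSO.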

[18] = UKN5_HCS_SBAD2_neurite_outgrowth: University of Konstanz (UKN) Leist Lab Neurite Outgrowth Assay in human iPSC-derived immature Dorsal Root Ganglia Neurons (UKN5) (AID 2284070); details: actives raise or lower the signal
Method in brief: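 Read-out: calcein-AM-stained neurite area by high-content imaging, Hoechst H-33342 for viability, after 24 h exposure of iPSC-derived immature dorsal root ganglia neurons. Activity fitted in both directions relative to DMSO baseline.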

[19] = UKN2_HCS_IMR90_neural_migration: University of Konstanz (UKN) Leist Lab Neural Crest Cell Migration Assay in human induced IMR90 Pluripotent Stem Cells (UKN2) (AID 2284204); details: actives raise or lower the signal
Method in brief: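 Migration of human IMR90-derived neural crest cells into a stopper-defined gap is imaged after 24 h chemical treatment. Activity is fitted bidirectionally relative to DMSO.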

[20] = UKN4_HCS_LUHMES_neurite_outgrowth: University of Konstanz (UKN) Leist Lab Neurite Outgrowth Assay in human LUHMES cells (UKN4) (AID 2284206); details: actives raise or lower the signal
Method in brief: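 Day 0 switch to differentiation medium; day 2 replate (30000 cells/well) without cAMP and GDNF; compounds added 30 min–2 h later. At 23.5 h, 30 min calcein-AM/H-33342 live stain, then imaging.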

[21] = IUF_NPC1b_proliferation_BrdU_72hr: Leibniz Research Institute for Environmental Medicine (IUF) 72-hour Neural Progenitor Cell Bromodeoxyuridine (BrdU) Proliferation Assay (NPC1b) (AID 2284207)
Method in brief: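 Proliferation of primary human neural progenitor cells: 72 h compound treatment at 37C, 5% CO2, pH 7.2-7.6, in EGF/FGF-containing medium. Readout is BrdU uptake (last 16 h) by chemiluminescent ELISA, normalised to DMSO.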

[22] = IUF_NPC1_viability_72hr: Viability Assessment at 72 hours in the Leibniz Research Institute for Environmental Medicine (IUF) Neural Progenitor Cell Proliferation Assay (NPC1) (AID 2284209)
Method in brief: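 hNPC spheres, 1/well, EGF+FGF medium, 37C/5% CO2; dosed day 0, 72 h, no re-dosing. Resazurin reduction (alamar blue) fluorescence; DMSO = negative control/baseline; growth-factor-free wells as positive control.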

[23] = UKN4_HCS_LUHMES_cell_viability: Viability Assessment in the University of Konstanz (UKN) Leist Lab Neurite Outgrowth Assay in human LUHMES cells (UKN4) (AID 2284232)
Method in brief: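 Fluorescence intensity from high-content imaging of Hoechst H-33342/calcein-AM-stained cells served as the viability read-out. Human LUHMES precursors were differentiated 2 days, replated and treated 24 h; curves were fitted bidirectionally against DMSO.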

[24] = UKN2_HCS_IMR90_cell_viability: Viability Assessment in the University of Konstanz (UKN) Leist Lab Neural Crest Cell Migration Assay in human induced IMR90 Pluripotent Stem Cells (UKN2) (AID 2284233);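 also: viability of neural crest cells differentiated from IMR90 iPSC measured by calcein-AM fluorescence imaging; cells exposed to compound for 24 h after a 24 h migration phase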
Method in brief: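 Human IMR90-derived neural crest cells were allowed to migrate for 24 h into a cell-free zone, then exposed to test chemicals for 24 h. Calcein-AM and Hoechst staining with high-content imaging gave viability, analysed against DMSO baseline.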

BrC1CC(Br)CC(Br)CC(Br)CC(Br)CC(Br)C1 (stereo not drawn)
AC50 [1]: 4.22 µM (active)
AC50 [2]: 8.39 µM (active)
AC50 [3]: 3.43 µM (active)
AC50 [4]: 1.24 µM (active)
outcome [5]: inactive
AC50 [6]: 3.11 µM (active)
AC50 [7]: 1.72 µM (active)
AC50 [8]: 0.856 µM (active)
AC50 [9]: 1.06 µM (active)
outcome [10]: inactive
AC50 [11]: 4.52 µM (active)
outcome [12]: inactive
outcome [13]: inactive
outcome [14]: inactive
AC50 [15]: 4.56 µM (active)
AC50 [16]: 4.69 µM (active)

N[C@@H](Cc1ccc(O)c([N+](=O)[O-])c1)C(=O)O
AC50 (IYD (gene 389434)): 0.0253 µM (active)

CC(=O)OC/N=[N+](\C)[O-]
outcome [17]: inactive
AC50 [18]: 613 µM (active)
outcome [19]: inactive
AC50 [20]: 721 µM (active)
AC50 [21]: 371 µM (active)
AC50 [22]: 1150 µM (active)
outcome [23]: inactive
outcome [24]: inactive
outcome [4]: inactive
outcome [5]: inactive
outcome [6]: inactive
outcome [7]: inactive
outcome [8]: inactive
outcome [9]: inactive
outcome [12]: inactive
outcome [13]: inactive
